This note sets out measurements from PubChem BioAssay (NCI).

A short description of assay [1]: NCI Yeast Anticancer Drug Screen. Data for the rad50 strain (AID 155).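 Further: 0% = growth of vehicle-only cultures of the same strain.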 To be noted: S. cerevisiae rad50 strain growth inhibition; at 50.0 µM; active compounds read high. An outline of the steps: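 Cells are treated with compound, grown, and their growth is then scored against vehicle-only cultures of the same repair-deficient yeast strain.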
Assay [2] in a line: NCI Yeast Anticancer Drug Screen. Data for the mec2-1 strain (AID 157). To be noted: S. cerevisiae mec2-1 strain, at 50.0 µM, active compounds read high. The gist of the method: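 Vehicle-treated cultures served as reference for growth inhibition of compound-exposed mec2-1 yeast.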
Assay [3] in a line: NCI Yeast Anticancer Drug Screen. Data for the sgs1 mgt1 strain (AID 161).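 Further: 0% = growth of cultures given vehicle only.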 As to conditions: S. cerevisiae sgs1 mgt1 strain, at 50.0 µM, active compounds read high. An outline of the steps: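 Test agents were incubated with a DNA-repair-mutant yeast strain. Growth was then read and compared against vehicle-treated controls.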
A short description of assay [4]: NCI Yeast Anticancer Drug Screen. Data for the cln2 rad14 strain (AID 165).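 Further: 0% = growth equal to vehicle treated cultures.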 As to conditions: S. cerevisiae cln2 rad14 strain, at 50.0 µM, active compounds read high. The gist of the method: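 Each compound was tested on cln2 rad14 yeast. Inhibition of growth was calculated against vehicle-exposed controls.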
Assay [5] is described as follows: NCI Yeast Anticancer Drug Screen. Data for the bub3 strain (AID 167). As to conditions: S. cerevisiae bub3 mutant strain, at 50.0 µM, active compounds read high. An outline of the steps:
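Part of a panel of yeast mutants defective in DNA damage repair or cell cycle regulation. Each strain is grown with compound, and inhibition is calculated relative to solvent-treated cultures.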

The nature of assay [6]: NCI Yeast Anticancer Drug Screen. Data for the mlh1 rad18 strain (AID 175). As to conditions: S. cerevisiae mlh1 rad18 strain growth inhibition; at 50.0 µM; active compounds read high. The gist of the method: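 Vehicle-treated cultures served as the reference for growth inhibition in a yeast strain carrying DNA damage repair alterations exposed to each compound.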

Molecules are shown by their SMILES. This is part of a sample that, as a whole, favours compounds with a hit. Of some 79,000 tested, about 15% had one in any assay. Unmarked numbers belong to inactive results. Activity calls are given as the source filed them. No stated cut-off is given here; in the data, active means growth inhibition above about 70%; inactive means the rest.

On to `CC(=O)N(C(C)=O)c1cc2c3ccccc3ccc2c2ccccc12`, for which the growth inhibition in assay [1] is 22.4%; in assay [2] it was -6.3%; in assay [3], 31.1%; in assay [4] it was 15.1%; in assay [5], 32.8%; in assay [6], 29.4%.

Regarding `CCOC1=CC(=O)C(=O)c2ccccc21`, the growth inhibition in assay [1] is -1.05%; in assay [2], -10.2%; in assay [3], -5.8%; in assay [4] it was -17.7%; in assay [5], -0.55%; in assay [6] it was 10.3%.

On to `Nc1nnc(Cc2cccc3ccccc23)o1`, for which the growth inhibition was -1.05% in assay [1]; -11.4% in assay [2]; -13.1% in assay [3]; -0.7% in assay [4]; -15.6% in assay [5]; 1.1% in assay [6].

Take `O=C(Oc1ccccc1)Oc1c(Cl)cc([N+](=O)[O-])cc1[N+](=O)[O-]`: the growth inhibition in assay [1] is 25%; in assay [2], 1.4%; in assay [3] it was 5.25%; in assay [4] it was 10.9%; in assay [5], 0.45%; in assay [6] it was 15.5%.

In the case of `O=C1ON(c2ccccc2)C(c2ccc(OCc3ccccc3)cc2)N1c1ccccc1` (stereo unspecified), the growth inhibition in assay [1] is 42.6%; in assay [2], 14%; in assay [3] it was 11.8%; in assay [4] it was 4.35%; in assay [5], 27.5%; in assay [6] it was 26.8%.

For `C=CCOC(C)OCC=C`, the growth inhibition in assay [1] is 17.9%; in assay [2], 7.9%; in assay [3] it was -1.35%; in assay [4], -23.5%; in assay [5] it was 13.3%; in assay [6], -0.15%.

As to `Cc1c(-c2ccc3c(c2)COC3)sc(N)c1C#N`, the growth inhibition in assay [1] is 4.7%; in assay [2], -4.3%; in assay [3], 27.2%; in assay [4] it was 24.3%; in assay [5] it was 47.8%; in assay [6], -5.4%.

On to `CCOC(=O)C1(C)CCc2sc(N)c(C#N)c21` (stereo unspecified), for which the growth inhibition was -29.2% in assay [1]; -2.4% in assay [2]; 3.75% in assay [3]; -10.8% in assay [4]; 2.8% in assay [5]; -8.5% in assay [6].

Turning to `FC(F)(F)c1ccc2nc[nH]c2c1`, the growth inhibition in assay [1] is 5.3%; in assay [2] it was -10.2%; in assay [3] it was -3.15%; in assay [4], -10.4%; in assay [5], 9.6%; in assay [6], 6.95%.

Take `O=C(O)C1=NN(c2cc(Cl)c(S(=O)(=O)O)cc2Cl)C(=O)C1`: the growth inhibition was -33.2% in assay [1]; -45.1% in assay [2]; -14.1% in assay [3]; 6.1% in assay [4]; -5.85% in assay [5]; -32.9% in assay [6].

Take `O=C(CSc1nc2[nH]ncc2c(=O)[nH]1)c1ccc(Cl)cc1`: the growth inhibition in assay [1] is -37.2%; in assay [2], -36.6%; in assay [3] it was -27.2%; in assay [4] it was 3.5%; in assay [5] it was 11.4%; in assay [6], -34.2%.

With `CCOC(=O)C(=O)Nc1nc2ccc(OC)cc2s1`, the growth inhibition in assay [1] was -39.8%; in assay [2], -7.3%; in assay [3], -10.8%; in assay [4], 6.75%; in assay [5], 0.15%; in assay [6], 9.25%.

For `CC(C)c1ccccc1OC(=O)c1cccc(Br)c1`, the growth inhibition was -19% in assay [1]; -1.95% in assay [2]; 0.35% in assay [3]; -23.1% in assay [4]; 13.9% in assay [5]; 1.5% in assay [6].

On to `c1cc2cc3c4c5c(cc6ccc7cc8cc9c%10c8c8c7c6c5c8c5c%10c(c1C9N1CCOCCOCCOCCOCCOCC1)c2c45)C3` (stereo unspecified), for which the growth inhibition was -15.1% in assay [1]; -2.35% in assay [2]; 3.1% in assay [3]; 17.7% in assay [4]; 3.35% in assay [5]; -9.9% in assay [6].

With `OC1COC(O)(CN2CCOCC2)C(O)C1O` (stereo unspecified), the growth inhibition in assay [1] is 14.2%; in assay [2], 5.95%; in assay [3], 10.6%; in assay [4], 4.75%; in assay [5], 18.1%; in assay [6], 7.6%.

Regarding `CN(C)c1ccc(-c2c3ccc(Cl)cc3nc3ccc(Br)cc23)cc1`, the growth inhibition in assay [1] is -1.3%; in assay [2] it was -1.9%; in assay [3] it was -18.1%; in assay [4] it was -4.3%; in assay [5], -1%; in assay [6], -8.9%.

Consider `C/C=C/C(O)CC` (stereo unspecified), for which the growth inhibition in assay [1] was 13.8%; in assay [2], -38.4%; in assay [3], 3.2%; in assay [4], -0.85%; in assay [5], -10.8%; in assay [6], 0.5%.

Consider `CC1(C)CC(C)(C)c2c1oc(=O)c1c3c(oc(=O)c21)C(C)(C)CC3(C)C`, for which the growth inhibition in assay [1] is 15.7%; in assay [2] it was -9.1%; in assay [3] it was 12.8%; in assay [4], 35.5%; in assay [5], 26.2%; in assay [6] it was -9.85%.

For `Cc1ccc(C2(C#N)CCCC2)cc1`, the growth inhibition in assay [1] is 5.55%; in assay [2] it was -1%; in assay [3] it was 12%; in assay [4] it was 3.85%; in assay [5] it was 15.6%; in assay [6], 4.7%.

Turning to `O=CC(=O)c1ccccc1O`, the growth inhibition in assay [1] is 30.1%; in assay [2] it was 36.6%; in assay [3], 44.9%; in assay [4] it was 18.3%; in assay [5] it was 37%; in assay [6], 75.7% (active).

Take `C=CCOC(=O)NCC(=O)NC(C)C(N)=O` (stereo unspecified): the growth inhibition in assay [1] was -22.7%; in assay [2], -14.2%; in assay [3] it was -19.1%; in assay [4], 2.55%; in assay [5], -5.5%; in assay [6], 4.25%.
